Sampled rows, rich in hits. Any-hit rate of the full collection: about 2.7%.
S2 tox = viability counter-screen for ATXN expression inhibitors | S2 cells (HEK-293 line with an ATXN2-luciferase reporter) viability, CellTiter-Fluor protease fluorescence, 24 h | Potency, µM (titrated, usually from 56.7 µM), actives largely listed as cytotoxic | actives 0.49% (n = 400,000) | AID 651635; further: nearly all actives have a fitted effect of over 40% in size
ATXN2 expr inh = inhibitors of ATXN2 expression. HEK-293 ATXN2-luciferase reporter, luminescence, 24 h. Potency, µM (series often up to 57 µM), hits mostly inhibitors. actives 0.72% (n = 360,000). AID 1745845; further: nearly all actives have a fitted effect of over 55% in size
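ATXN2-luciferase reporter cells (luciferase flanked by upstream and downstream ATXN2 gene portions) were treated 24 h at 37 °C with compounds at up to 57 uM. SteadyGlo luminescence gave expression; GF-AFC fluorescence gave viability.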
HepG2 tox = kills HepG2 cells in TGF-b inhibitor counter-screen; HepG2 CAGA-GFP viability, ATP luminescence, 18 h; Potency, µM (titrated, usually from 46.1 µM), hits mostly cytotoxic; actives 0.76% (n = 410,000)
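HepG2 CAGA-GFP cells (1000/well, DMEM with 1% FBS) received compound, then TGF-beta at 500 pg/mL final, and were incubated 18 hours at 37 degrees C. Viability was read by CellTiter-Glo luminescence. Media-only wells were set as complete cell-killing and DMSO as no toxicity.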
ALOX12 inh = blocks human arachidonate 12S-lipoxygenase; P18054; actives 1.1% (n = 580,000); purified 12hLO, xylenol orange hydroperoxide absorbance; Potency, µM (series often up to 108 µM), most hits filed as inhibitors
Target sequence (P18054 whole entry, looked up): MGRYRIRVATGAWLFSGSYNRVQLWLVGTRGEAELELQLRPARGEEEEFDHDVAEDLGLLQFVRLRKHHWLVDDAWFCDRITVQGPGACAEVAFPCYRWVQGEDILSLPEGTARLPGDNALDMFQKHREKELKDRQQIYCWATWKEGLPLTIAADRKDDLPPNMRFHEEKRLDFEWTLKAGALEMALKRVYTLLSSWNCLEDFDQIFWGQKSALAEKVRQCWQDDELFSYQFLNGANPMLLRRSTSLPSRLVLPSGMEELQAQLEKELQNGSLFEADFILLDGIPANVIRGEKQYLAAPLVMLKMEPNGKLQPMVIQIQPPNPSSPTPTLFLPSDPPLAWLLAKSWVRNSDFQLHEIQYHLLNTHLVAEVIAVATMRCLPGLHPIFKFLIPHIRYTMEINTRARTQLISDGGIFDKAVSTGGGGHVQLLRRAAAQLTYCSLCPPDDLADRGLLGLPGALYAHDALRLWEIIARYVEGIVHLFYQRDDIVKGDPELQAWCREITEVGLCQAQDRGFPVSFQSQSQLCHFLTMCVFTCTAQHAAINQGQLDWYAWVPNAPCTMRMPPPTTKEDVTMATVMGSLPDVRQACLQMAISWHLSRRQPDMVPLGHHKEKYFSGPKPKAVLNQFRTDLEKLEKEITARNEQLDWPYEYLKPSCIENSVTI
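Purified human 12hLO (150 nM final) in 25 mM Hepes, 0.01% Triton X-100, pH 7.0 was preincubated 15 min at room temperature with compound. Then 40 uM arachidonic acid was added, 30 min. Hydroperoxide was read by Fe-XO absorbance ratio 573/405 nm.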
TGFb inhibitor = inhibitors of TGF-b signaling. HepG2 CAGA-GFP TGF-b/SMAD3 reporter, GFP fluorescence, 18 h; TGF-beta stimulated, 500 pg/mL final. actives 1.2% (n = 410,000). Potency, µM (series often up to 46.1 µM), hits mostly inhibitors; further: nearly all actives have a fitted effect of over 65% in size
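TGF-beta reporter screen: HEPG2 CAGA-GFP, 1% FBS, 500 pg/mL TGF-beta final, 18 h; per-cell GFP summed per well; curves fitted and categorized by class.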
Numbers stand for hits; – = inactive; ? = inconclusive; · = no result shown; ! = not confirmed by another sample; [ ] = remark or other dose. The call rests on the fitted dose curve; in most records, active means well fitted curve in the direction sought with a large enough effect; inconclusive means small, poorly fitted or top-dose-only effect, or another doubt; inactive means no such curve, though single readings can be large; an effect the other way counts as inactive or inconclusive.

SMILES	S2 tox	ATXN2 expr inh	HepG2 tox	ALOX12 inh	TGFb inhibitor
COc1ccc(-c2nc3cnc(N(C)C)nc3n(-c3ccccc3)c2=O)cc1	·	·	·	–	·
CCCCC(=O)Nc1sc(C(=O)N(CC)CC)c(C)c1C(=O)OC	–	–	–	35µM	?
COc1cccc(CNCCSc2nnnn2C)c1OCc1ccc(Cl)cc1Cl	–	–	–	?	?
COCC(=O)N(C1CCOCC1)C1CCN(S(=O)(=O)c2ccccc2F)CC1	·	·	·	–	·
CCNC(=S)N/N=C(\C)c1ccc2ccccc2c1OC(F)F	?	?	–	40µM	?
O=C(CCCOc1ccccc1)N1CCCCC1	–	11.2µM	–	–	–
CCOc1ccc(NC(=O)c2c(NCc3cccs3)sc3c2CCC(C)C3)cc1 (configuration not stated)	–	?	–	–	?
N#Cc1c(N)n(C2OC(CO)C(O)C2O)c2ncnc(N)c12 (configuration not stated)	?	0.3µM	–	–	?
COc1ccc(NC(=S)N(CCc2ccc(OC)c(OC)c2)Cc2ccccn2)cc1	–	–	–	–	–
CS(=O)(=O)c1ccc(C(=O)OCC(=O)N2CC(=O)Nc3ccccc32)cc1[N+](=O)[O-]	·	·	–	·	–
Cc1ccc(-n2nnc(-c3nccs3)n2)cc1	–	?	–	–	–
Clc1ccc2nnnc(-c3ccccc3)c2c1	?	15µM	–	–	?
CCOC(=O)c1ccccc1NC(=O)c1cnn(-c2ccc(OC)cc2)c1C1CCN(C(=O)OC(C)(C)C)CC1	·	·	–	–	–
COc1ccc(F)cc1Nc1cnc2ccc(N(C)C)nn12	·	·	·	–	·
O=C(NCC(=O)N1CCN(c2ccccc2O)CC1)c1ccc2c(c1)OCO2	–	–	–	32µM	–
O=C1S/C(=C\c2ccc(N3CCOCC3)o2)C(=O)N1c1ccccc1	?	–	–	?	–
Cc1[nH]c2ccccc2c1/C=C(\C#N)C(=O)NC(C)c1ccccc1 (configuration not stated)	?	–	–	7.1µM	–
Cc1ccc2c(c1)c(=O)c1ccccc1n2CCCC(=O)Nc1ccc(C)c(F)c1	·	–	–	–	6.3µM
CCCCCCN1C[C@@H](n2cc(-c3ccc(F)cc3)nn2)[C@H](O)C[C@@H]1c1ccc(Cl)cc1	18µM	?	–	–	?
COc1ccc(/C=C/C(=O)c2cc(F)ccc2OC(=O)c2ccccc2OC)cc1OC	?	?	–	–	11µM
O=C(NC(c1ccccc1)c1ccccc1)c1cccs1	·	·	·	–	·
N#Cc1nc(-c2ccc([N+](=O)[O-])cc2)oc1N1CCN(CCO)CC1	·	·	·	–	·
Cc1ccc(-c2c(C(=O)Nc3ccccc3F)oc(=O)c3ccccc23)cc1	–	–	–	–	–
CN=C1S/C(=C/c2cn(CC(=O)OC)c3ccccc23)C(=O)N1C	–	–	–	28µM	–
ClCCn1c(CCl)nc2ccc(Cl)cc21	?	·	–	10µM	–
SMILES	S2 tox	ATXN2 expr inh	HepG2 tox	ALOX12 inh	TGFb inhibitor
C=CC(=O)Nc1cccc(Oc2ncnc3[nH]cc(-c4cnc5ccccc5c4)c23)c1	?	–	–	–	–
O=C(CN1C(=O)COc2ccc(Cl)cc21)Nc1nccs1	–	–	–	–	–
COc1ccc(C(=O)/C=C/c2cccs2)c(OC(=O)N2CCOCC2)c1	–	–[11.3 µM]	–	–	–
Clc1nssc1=Nc1nncs1	?	?	–	4.5µM	–
O=C(CCl)NCCCCCCCCCNC(=O)CCl	10µM	–	–	–	?
Oc1c(C(c2ccccn2)N2CCC(Cc3ccccc3)CC2)cc(Cl)c2cccnc12 (configuration not stated)	·	?	–	?	16µM
Cc1ccccc1NS(=O)(=O)c1ccc2[nH]cc(C(=O)NCCc3ccccc3)c(=O)c2c1	·	·	–	–	20µM
COC(=O)[C@H](NC(=O)Nc1cc(C)cc(C)c1)C(C)C	·	·	·	–	·
CCCC(=O)Nc1ccccc1NC(=O)CN(C)S(=O)(=O)c1ccc(C)cc1	–	–	13µM	–	–
O=S(=O)(c1ccccc1F)N1CCN(Cc2cc3c(cc2O)OCO3)CC1	–	·	3.98µM	–	–
CC1(C)Cc2c(ccc3ccccc23)C(CCl)N1 (configuration not stated)	·	·	·	5.62µM	·
COc1cc(OC)cc(C2=Cc3ccccc3C(CC(C)=O)N2c2ccc(C#CC3(N)CCCCC3)cc2)c1 (configuration not stated)	28µM	?	·	–	·
CCCCC[C@H]1CN(CCCC)C(=O)[C@@H]1CC(=O)NCc1ccc(OC)cc1	–	–	–	–	?
O=[N+]([O-])c1ccc(N2CCN(c3ccccc3)CC2)c2ccncc12	·	·	·	–	·
Cc1ccc(C(=S)NCS(=O)(=O)c2ccc(C)cc2)cc1	–	–	–	?	–
